For part of these data: Measured potencies and affinities stand elsewhere. Activity calls are given as the source filed them.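 How the source made its calls, unless noted: active means dose curve with midpoint inside tested range, moderate steepness, plateau gap beyond fit error, low compound glow and bead-link interference; inactive means the rest.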

Assay [1] deals with Cell division control protein 42 homolog (Homo sapiens) (UniProt P60953). The assay can be described thus: activated mutant Cdc42 GTP-binding inhibitors, dose response, biochemical, multiplex bead flow cytometry, Bodipy-FL-GTP (AID 1333;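 active means fitted half-maximal concentration within the tested dose range, moderate curve steepness, a statistically real signal drop, and little compound fluorescence or tag-binding interference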). (A flow cytometer gives signals particle by particle.)
Chain of Cell division control protein 42 homolog (Homo sapiens) (P60953 whole entry, looked up): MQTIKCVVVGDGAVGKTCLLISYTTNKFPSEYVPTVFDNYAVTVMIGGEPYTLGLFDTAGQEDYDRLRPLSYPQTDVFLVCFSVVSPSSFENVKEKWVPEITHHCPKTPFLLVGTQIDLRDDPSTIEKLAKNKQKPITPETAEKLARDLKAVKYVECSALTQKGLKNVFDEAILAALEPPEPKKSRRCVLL
Assay [2] has the same target. In words: wildtype Cdc42 GTP-binding inhibitors, dose response, biochemical, multiplex bead flow cytometry, Bodipy-FL-GTP (AID 1334;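 active means fitted half-maximal concentration within the tested range, moderate curve steepness, significant signal drop, and little compound fluorescence or bead-linkage interference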). The conditions noted are these: bead-based flow cytometry, Bodipy-FL-GTP binding to GST-Cdc42; at 100 µM (top of the series) unless noted.
The target in assay [3] is GTPase HRas (Homo sapiens) (UniProt P01112). The assay can be described thus: inhibitors of GTP binding to wildtype Ras, dose response, biochemical, multiplex bead flow cytometry (AID 1335;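 active means fitted half-maximal concentration within 10 nM to 100 µM, steepness 0.5 to 2, significant signal drop, low assay interference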). As to conditions: bead-based flow cytometry, Bodipy-GTP binding to GST-Ras; at 100 µM (top of the series) unless noted.
Chain of GTPase HRas (Homo sapiens) (P01112 whole entry, looked up): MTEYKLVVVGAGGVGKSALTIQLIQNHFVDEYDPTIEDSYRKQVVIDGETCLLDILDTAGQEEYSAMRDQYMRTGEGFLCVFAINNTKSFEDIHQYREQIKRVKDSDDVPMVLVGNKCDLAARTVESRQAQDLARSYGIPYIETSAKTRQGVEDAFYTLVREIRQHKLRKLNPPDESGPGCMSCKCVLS
The test system of assay [4] is Ras-related protein Rab-7a (dog), GTP binding. The assay can be described thus: Rab7 GTP binding inhibitors, potency, dose response, biochemical, wildtype, multiplex bead flow cytometry (AID 1336; call rule not given here).
In assay [5] the target is Ras-related C3 botulinum toxin substrate 1 (Homo sapiens) (UniProt P63000). In words: wildtype Rac1 GTP binding inhibitors, dose response, biochemical, multiplex bead flow cytometry (AID 1340). As to conditions: GST-Rac1 beads, Bodipy-FL-GTP binding; at 100 µM (top of the series) unless noted.
Assay [6] deals with GTPase HRas (Homo sapiens) (UniProt P01112). In words: activated Ras mutant GTP binding inhibitors, dose response, biochemical, multiplex bead flow cytometry (AID 1341;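 active means dose-response curve with midpoint inside the tested range, moderate steepness, significant amplitude and little compound fluorescence or bead-attachment interference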;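 further: GST-tagged constitutively activated Ras mutant immobilized on beads and multiplexed with other GTPases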).

As to `COc1cc(C(=S)NCc2ccccc2)cc(Br)c1O`, the molecule was called inactive in assay [1], in assay [4] and in assay [6]. In assay [2], the fluorescence, percent of control (lower = inhibition) came out at 23.5%. Moreover, the GTP binding, percent of control in assay [3] came to 56.3%. For the same molecule, the GTP binding signal, raw median fluorescence (lower = inhibition) (MCF (arbitrary fluorescence units)) in assay [5] was found to be 246.
On to `O=C(O)c1cc(-c2ccc(/C=C3/SC(=S)N(Cc4ccccc4)C3=O)o2)ccc1Cl`, for which the molecule was called inactive in assay [1], in assay [4] and in assay [6]. Further, the fluorescence, percent of control (lower = inhibition) in assay [2] was determined as 31.5%. The molecule also had a GTP binding, percent of control in assay [3] of 61.5%. Also, the GTP binding signal, raw median fluorescence (lower = inhibition) (MCF (arbitrary fluorescence units)) in assay [5] was 154.
Consider `CCCCOc1cccc(C#CC(=O)c2ccc([N+](=O)[O-])cc2)c1`, for which the molecule was classed as inactive in assay [1], in assay [4] and in assay [6]. Further, the fluorescence, percent of control (lower = inhibition) in assay [2] came out at 59.2%. In assay [3], this molecule registered a GTP binding, percent of control of 182%. The molecule also came in with a GTP binding signal, raw median fluorescence (lower = inhibition) (MCF (arbitrary fluorescence units)) in assay [5] of 128.
Take `CCOc1ccc(C2C(C(=O)O)CCC(=O)N2C2CCCCC2)cc1` (stereo not given): the result in assay [1], in assay [4] and in assay [6] was inactive. This molecule also gave a fluorescence, percent of control (lower = inhibition) in assay [2] of 23%. The same molecule displayed a GTP binding, percent of control in assay [3] of 59.8%. The molecule further had a GTP binding signal, raw median fluorescence (lower = inhibition) (MCF (arbitrary fluorescence units)) in assay [5] of 178.
As for `Cc1ccc(OCc2ccccc2C)c(C(=O)O)c1`, the call in assay [1], in assay [4] and in assay [6] was inactive. In assay [2], the fluorescence, percent of control (lower = inhibition) turned out to be 58.3%. Also, the GTP binding, percent of control in assay [3] was 207%. This molecule came in with a GTP binding signal, raw median fluorescence (lower = inhibition) (MCF (arbitrary fluorescence units)) in assay [5] of 54.4.
Regarding `Cc1ccc(Nc2c(F)c(F)c(F)c(F)c2C(=O)O)c(C)c1`, the molecule was classed as inactive in assay [1], in assay [4] and in assay [6]. Moreover, the fluorescence, percent of control (lower = inhibition) in assay [2] was determined as 92.8%. Besides, the GTP binding, percent of control in assay [3] is 109%. For the same molecule, in assay [5], the GTP binding signal, raw median fluorescence (lower = inhibition) (MCF (arbitrary fluorescence units)) came out at 75.2.
Regarding `CCCCCN1CC(O)=C(c2nc(-c3ccc(Cl)cc3)cs2)C1=N`, the outcome in assay [1], in assay [4] and in assay [6] was inactive. The fluorescence, percent of control (lower = inhibition) in assay [2] was found to be 88.4%. For the same molecule, the GTP binding, percent of control in assay [3] was 167%. In addition, the GTP binding signal, raw median fluorescence (lower = inhibition) (MCF (arbitrary fluorescence units)) in assay [5] was determined as 184.
`Oc1ccc(NC(=S)N=Nc2c(O)[nH]c3ccccc23)cc1`: the call in assay [1], in assay [4] and in assay [6] was inactive. The fluorescence, percent of control (lower = inhibition) in assay [2] is 16.7%. The same molecule registered a GTP binding, percent of control in assay [3] of 62.5%. The GTP binding signal, raw median fluorescence (lower = inhibition) (MCF (arbitrary fluorescence units)) in assay [5] turned out to be 62.8.
`O=C(O)c1ccc(COc2ccc(F)cc2)o1`: the call in assay [1], in assay [4] and in assay [6] was inactive. The fluorescence, percent of control (lower = inhibition) in assay [2] was 61.2%. Also, the GTP binding, percent of control in assay [3] is 87.5%. The GTP binding signal, raw median fluorescence (lower = inhibition) (MCF (arbitrary fluorescence units)) in assay [5] was found to be 35.
In the case of `CCOc1ccc2nc(NC(=O)CSc3nc(-c4ccccc4)c(C#N)c(=O)[nH]3)sc2c1`, the molecule was classed as inactive in assay [1], in assay [4] and in assay [6]. This molecule also showed a fluorescence, percent of control (lower = inhibition) in assay [2] of 25.1%. In assay [3], this molecule came in with a GTP binding, percent of control of 70%. In assay [5], this molecule yielded a GTP binding signal, raw median fluorescence (lower = inhibition) (MCF (arbitrary fluorescence units)) of 240.
Consider `COc1ccccc1NC(=O)CSc1ccc2nnc(-c3cccnc3)n2n1`, for which the molecule was classed as inactive in assay [1], in assay [4] and in assay [6]. The same molecule showed a fluorescence, percent of control (lower = inhibition) in assay [2] of 36.4%. In addition, the GTP binding, percent of control in assay [3] is 49%. The molecule also yielded a GTP binding signal, raw median fluorescence (lower = inhibition) (MCF (arbitrary fluorescence units)) in assay [5] of 114.
As for `Cc1ccccc1OCCn1cc(C(=O)O)c2cccc(C)c21`, the molecule was called inactive in assay [1], in assay [4] and in assay [6]. Further, the fluorescence, percent of control (lower = inhibition) in assay [2] was 53.7%. Moreover, the GTP binding, percent of control in assay [3] is 200%. In assay [5], this molecule returned a GTP binding signal, raw median fluorescence (lower = inhibition) (MCF (arbitrary fluorescence units)) of 53.4.
With `COc1ccc(/C=N/NC(=S)Nc2cc(S(=O)(=O)N3CCOCC3)ccc2N2CCOCC2)cc1O`, the call in assay [1], in assay [4] and in assay [6] was inactive. In assay [2], the fluorescence, percent of control (lower = inhibition) was found to be 65.8%. Besides, in assay [3], the GTP binding, percent of control is 80.8%. In assay [5], this molecule showed a GTP binding signal, raw median fluorescence (lower = inhibition) (MCF (arbitrary fluorescence units)) of 0.
With `N#Cc1c2c(c(-c3ccccc3Cl)[nH]c1=S)CCCC2`, the outcome in assay [1], in assay [4] and in assay [6] was inactive. In addition, in assay [2], the fluorescence, percent of control (lower = inhibition) is 28.8%. Also, in assay [3], the GTP binding, percent of control was determined as 78.4%. For the same molecule, in assay [5], the GTP binding signal, raw median fluorescence (lower = inhibition) (MCF (arbitrary fluorescence units)) is 248.
For the molecule `COc1ccc(-c2csc(NC(=S)NC(=O)c3cccs3)n2)cc1OC`, the molecule was classed as inactive in assay [1], in assay [4] and in assay [6]. Also, the fluorescence, percent of control (lower = inhibition) in assay [2] was 36.6%. In assay [3], this molecule registered a GTP binding, percent of control of 78.1%. The GTP binding signal, raw median fluorescence (lower = inhibition) (MCF (arbitrary fluorescence units)) in assay [5] came out at 176.

Source of the values: PubChem BioAssay.
